Test results as given in PubChem BioAssay AID1159580 (chemical genetic matrix, 2015).
Where “and” joins values, the source holds several entries; their conditions need not be identical. Identical values can stand only once. The campaign covered roughly 5,500 compounds. About 2,000 (36%) were called active. Roughly 18% stayed inconclusive and do not appear here. No stated cut-off is given here; in the data, active means normalized growth mostly below about 0.91 (no sharp cut-off); inconclusive means no clear call, values can overlap the other calls; inactive means mostly above about 0.92. Some of the results follow.

Assay: chemical genetic growth profiling, strain panel (AID 1159580);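 further: tested at 20 µM; growth read once vehicle control cultures reached saturation at 30 °C; 1 = growth at the plate median or of vehicle wells; lower values mean less growth of the strain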
Settings: S. cerevisiae deletion strains, growth OD

Measured: normalized growth

O=C(CCCN1CCC2(CC1)C(=O)NCN2c1ccccc1)c1ccc(F)cc1
inactive: locus YAL021C, strain ccr4, hits give low values 0.956 | locus YAL026C, strain drs2, hits give low values 0.981 | locus YAL030W, strain snc1, hits give low values 0.983 | locus YAL040C, strain CLN3, hits give low values 0.989 | locus YBL061C, strain skt5, hits give low values 0.979 | locus YBR009C, strain hhf1, hits give low values 1.02 | locus YBR021W, strain FUR4, hits give low values 1 | locus YBR023C, strain chs3, hits give low values 0.995 | locus YBR171W, strain sec66, hits give low values 0.965 | locus YBR229C, strain ROT2, hits give low values 0.964 | locus YBR231C, strain swc5, hits give low values 1.04 | locus YBR279W, strain paf1, hits give low values 0.983 | locus YCL016C, strain dcc1, hits give low values 0.975 | locus YCL029C, strain bik1, hits give low values 0.995 | locus YCL061C, strain MRC1 (second series), hits give low values 0.999 | locus YCL061C, strain MRC1, hits give low values 0.981 | locus YCL069W, strain vba3, hits give low values 0.98 | locus YCR088W, strain abp1, hits give low values 0.982 | locus YDL005C, strain med2, hits give low values 0.961 | locus YDL035C, strain GPR1, hits give low values 0.992 | locus YDL040C, strain nat1, hits give low values 0.982 | locus YDL074C, strain BRE1, hits give low values 0.972 | locus YDL101C, strain DUN1, hits give low values 0.984 | locus YDL134C, strain PPH21, hits give low values 1.01 | locus YDL185W, strain tfp1, hits give low values 0.969 | locus YDL192W, strain arf1, hits give low values 0.997 | locus YDR001C, strain nth1, hits give low values 0.979 | locus YDR069C, strain doa4, hits give low values 0.946 | locus YDR101C, strain arx1, hits give low values 0.988 | locus YDR137W, strain rgp1, hits give low values 0.993 | locus YDR150W, strain NUM1, hits give low values 0.996 | locus YDR159W, strain sac3, hits give low values 0.998 | locus YDR162C, strain NBP2, hits give low values 0.999 | locus YDR195W, strain ref2 1.01 | locus YDR297W, strain sur2, hits give low values 0.981 | locus YDR318W, strain mcm21, hits give low values 0.993 | locus YDR334W, strain swr1, hits give low values 0.969 | locus YDR335W, strain msn5, hits give low values 0.966 | locus YDR363W, strain ESC2, hits give low values 0.999 | locus YDR388W, hits give low values 0.996 | locus YDR392W, strain spt3, hits give low values 0.881 | locus YDR502C, strain sam2, hits give low values 0.989 | locus YEL003W, strain gim4, hits give low values 0.991 | locus YEL037C, strain rad23, hits give low values 0.983 | locus YEL061C, strain CIN8 (second series), hits give low values 0.992 | locus YEL061C, strain CIN8, hits give low values 0.988 | locus YER002W, strain NOP16, hits give low values 0.993 | locus YER015W, strain faa2, hits give low values 1 | locus YER016W, strain bim1, hits give low values 0.936 | locus YER110C, hits give low values 0.99 | locus YER111C, strain swi4, hits give low values 0.966 | locus YER155C, strain BEM2 (second series), hits give low values 0.966 | locus YER155C, strain BEM2, hits give low values 1 | locus YER167W, strain BCK2, hits give low values 0.995 | locus YFR010W, strain ubp6, hits give low values 1 | locus YGL078C, strain dbp3, hits give low values 0.994 | locus YGL086W, strain mad1, hits give low values 0.988 | locus YGL167C, strain pmr1, hits give low values 0.922 | locus YGL173C, strain kem1, hits give low values 0.998 | locus YGL227W, strain vid30, hits give low values 0.993 | locus YGL240W, strain doc1, hits give low values 0.991 | locus YGL248W, strain PDE1, hits give low values 0.975 | locus YGL253W, strain hxk2, hits give low values 0.993 | locus YGR078C, strain PAC10, hits give low values 0.967 | locus YGR135W, strain pre9, hits give low values 0.997 | locus YGR229C, strain SMI1, hits give low values 0.994 and 0.978 | locus YGR252W, strain gcn5, hits give low values 0.96 | locus YHR013C, strain ard1, hits give low values 0.91 | locus YHR027C, strain rpn1, hits give low values 0.994 | locus YHR030C, strain SLT2, hits give low values 1 and 0.988 | locus YHR079C, strain IRE1 (second series), hits give low values 0.989 | locus YHR079C, strain IRE1, hits give low values 1.01 | locus YHR094C, strain hxt1, hits give low values 0.998 | locus YHR129C, strain ARP1, hits give low values 1 | locus YHR142W, strain chs7, hits give low values 0.964 | locus YHR200W, strain rpn10, hits give low values 0.987 | locus YIL066C, strain RNR3, hits give low values 0.972 | locus YIL073C, strain SPO22, hits give low values 1.07 | locus YIL125W, strain kgd1, hits give low values 0.984 | locus YIR030C, strain dcg1, hits give low values 0.994 | locus YJL092W, strain hpr5, hits give low values 0.974 | locus YJL095W, strain BCK1 (second series), hits give low values 0.982 | locus YJL095W, strain BCK1, hits give low values 0.968 and 1.01 | locus YJL115W, strain asf1, hits give low values 0.966 | locus YJL129C, strain trk1, hits give low values 0.949 | locus YJL134W, strain LCB3, hits give low values 1 | locus YJL154C, strain vps35, hits give low values 0.969 | locus YJL164C, strain tpk1, hits give low values 0.984 | locus YJL166W, strain qcr8, hits give low values 0.99 | locus YJL168C, strain set2, hits give low values 0.986 | locus YJL187C, strain SWE1 (second series), hits give low values 0.969 | locus YJR043C, strain POL32, hits give low values 0.997 | locus YJR066W, strain TOR1, hits give low values 0.938 | locus YJR075W, strain HOC1, hits give low values 0.985 and 0.996
